Among all 5,500 compounds or so, about 2,000 (36%) were called active. Inconclusive results (about 18%) are left out. Cut-off read from the data, not from the text of the source: active = normalized growth mostly below about 0.91 (no sharp cut-off); inconclusive = no clear call, values can overlap the other calls; inactive = mostly above about 0.92. Some of the results follow.
Assay: chemical genetic growth profiling, strain panel (AID 1159580);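 note: tested at 20 µM; growth read once vehicle control cultures reached saturation at 30 °C; 1 = growth at the plate median or of vehicle wells; lower values mean less growth of the strain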
Conditions: growth OD

Measured: normalized growth

O=C1OC(c2ccc(O)cc2)(c2ccc(O)cc2)c2ccccc21
active: S. cerevisiae deletion strains, locus YLR418C, strain cdc73, stronger effect = lower value 0.835
inactive: S. cerevisiae deletion strains, locus YJR043C, strain POL32, stronger effect = lower value 0.991 | S. cerevisiae deletion strains, locus YJR066W, strain TOR1, stronger effect = lower value 0.937 | S. cerevisiae deletion strains, locus YKL009W, strain mrt4, stronger effect = lower value 0.979 | S. cerevisiae deletion strains, locus YKL068W, stronger effect = lower value 0.991 | S. cerevisiae deletion strains, locus YKL085W, strain MDH1 (second series), stronger effect = lower value 0.975 | S. cerevisiae deletion strains, locus YKL085W, strain MDH1, stronger effect = lower value 0.975 | S. cerevisiae deletion strains, locus YKL160W, strain elf1, stronger effect = lower value 0.97 | S. cerevisiae deletion strains, locus YKL190W, strain CNB1, stronger effect = lower value 0.994 | S. cerevisiae deletion strains, locus YKR001C, strain vps1, stronger effect = lower value 0.993 | S. cerevisiae deletion strains, locus YKR091W, strain srl3, stronger effect = lower value 0.989 | S. cerevisiae deletion strains, locus YLL001W, strain dnm1, stronger effect = lower value 0.964 | S. cerevisiae deletion strains, locus YLL026W, stronger effect = lower value 0.973 | S. cerevisiae deletion strains, locus YLL041C, strain sdh2, stronger effect = lower value 0.979 | S. cerevisiae deletion strains, locus YLR027C, strain aat2, stronger effect = lower value 0.983 | S. cerevisiae deletion strains, locus YLR039C, strain RIC1, stronger effect = lower value 0.96 | S. cerevisiae deletion strains, locus YLR058C, strain SHM2, stronger effect = lower value 0.995 | S. cerevisiae deletion strains, locus YLR102C, strain apc9, stronger effect = lower value 0.978 | S. cerevisiae deletion strains, locus YLR113W, strain HOG1, stronger effect = lower value 0.974 | S. cerevisiae deletion strains, locus YLR221C, strain rsa3, stronger effect = lower value 1.01 | S. cerevisiae deletion strains, locus YLR258W, strain gsy2, stronger effect = lower value 0.973 | S. cerevisiae deletion strains, locus YLR262C, strain YPT6 (second series), stronger effect = lower value 0.995 | S. cerevisiae deletion strains, locus YLR262C, strain YPT6, stronger effect = lower value 0.946 | S. cerevisiae deletion strains, locus YLR268W, strain sec22, stronger effect = lower value 0.916 | S. cerevisiae deletion strains, locus YLR320W, strain mms22, stronger effect = lower value 1 | S. cerevisiae deletion strains, locus YLR330W, strain CHS5, stronger effect = lower value 0.982 | S. cerevisiae deletion strains, locus YLR342W, strain FKS1 (second series), stronger effect = lower value 0.998 | S. cerevisiae deletion strains, locus YLR342W, strain FKS1, stronger effect = lower value 0.994 | S. cerevisiae deletion strains, locus YLR357W, strain rsc2, stronger effect = lower value 0.949 | S. cerevisiae deletion strains, locus YLR370C, strain arc18, stronger effect = lower value 0.989 | S. cerevisiae deletion strains, locus YLR371W, strain rom2, stronger effect = lower value 0.948 | S. cerevisiae deletion strains, locus YLR384C, strain iki3, stronger effect = lower value 0.981 | S. cerevisiae deletion strains, locus YML016C, strain PPZ1, stronger effect = lower value 1 | S. cerevisiae deletion strains, locus YML032C, strain rad52, stronger effect = lower value 0.956 | S. cerevisiae deletion strains, locus YML120C, strain ndi1, stronger effect = lower value 0.977 | S. cerevisiae deletion strains, locus YML124C, strain tub3, stronger effect = lower value 0.978 | S. cerevisiae deletion strains, locus YMR058W, strain fet3, stronger effect = lower value 0.966 | S. cerevisiae deletion strains, locus YMR078C, strain ctf18, stronger effect = lower value 0.968 | S. cerevisiae deletion strains, locus YMR125W, strain sto1, stronger effect = lower value 0.962 | S. cerevisiae deletion strains, locus YMR129W, stronger effect = lower value 0.987 | S. cerevisiae deletion strains, locus YMR205C, strain PFK2, stronger effect = lower value 0.971 | S. cerevisiae deletion strains, locus YMR223W, strain ubp8, stronger effect = lower value 0.997 | S. cerevisiae deletion strains, locus YMR231W, strain pep5, stronger effect = lower value 0.992 | S. cerevisiae deletion strains, locus YMR307W, strain GAS1, stronger effect = lower value 0.909 | S. cerevisiae deletion strains, locus YNL067W, strain RPL9B, stronger effect = lower value 0.987 | S. cerevisiae deletion strains, locus YNL071W, strain lat1, stronger effect = lower value 0.95 | S. cerevisiae deletion strains, locus YNL153C, strain GIM3, stronger effect = lower value 1 | S. cerevisiae deletion strains, locus YNL183C, strain NPR1, stronger effect = lower value 0.956 | S. cerevisiae deletion strains, locus YNL209W, strain ssb2, stronger effect = lower value 0.99 | S. cerevisiae deletion strains, locus YNL233W, strain BNI4, stronger effect = lower value 0.981 | S. cerevisiae deletion strains, locus YNL250W, strain rad50, stronger effect = lower value 0.99 | S. cerevisiae deletion strains, locus YNL271C, strain bni1, stronger effect = lower value 0.988 | S. cerevisiae deletion strains, locus YNL298W, strain CLA4, stronger effect = lower value 0.99 | S. cerevisiae deletion strains, locus YNL307C, strain MCK1, stronger effect = lower value 0.937 | S. cerevisiae deletion strains, locus YNL322C, strain KRE1 (second series), stronger effect = lower value 0.991 | S. cerevisiae deletion strains, locus YNL322C, strain KRE1, stronger effect = lower value 0.994 | S. cerevisiae deletion strains, locus YNR049C, strain mso1, stronger effect = lower value 0.99 | S. cerevisiae deletion strains, locus YNR052C, strain pop2, stronger effect = lower value 0.969 | S. cerevisiae deletion strains, locus YOL006C, strain TOP1, stronger effect = lower value 0.952 | S. cerevisiae deletion strains, locus YOL012C, strain htz1 0.612 | S. cerevisiae deletion strains, locus YOL147C, strain pex11, stronger effect = lower value 0.981 | S. cerevisiae deletion strains, locus YOR001W, strain rrp6, stronger effect = lower value 0.973 | S. cerevisiae deletion strains, locus YOR061W, strain CKA2, stronger effect = lower value 1 | S. cerevisiae deletion strains, locus YOR069W, strain VPS5, stronger effect = lower value 0.988 | S. cerevisiae deletion strains, locus YOR070C, strain gyp1, stronger effect = lower value 0.991 | S. cerevisiae deletion strains, locus YOR080W, strain dia2, stronger effect = lower value 0.981 | S. cerevisiae deletion strains, locus YOR083W, strain WHI5, stronger effect = lower value 0.983 | S. cerevisiae deletion strains, locus YOR106W, strain vam3, stronger effect = lower value 0.944 | S. cerevisiae deletion strains, locus YOR136W, strain idh2, stronger effect = lower value 0.983 | S. cerevisiae deletion strains, locus YOR144C, strain elg1, stronger effect = lower value 0.987 | S. cerevisiae deletion strains, locus YOR184W, strain ser1, stronger effect = lower value 0.939 | S. cerevisiae deletion strains, locus YOR231W, strain MKK1, stronger effect = lower value 0.974 | S. cerevisiae deletion strains, locus YOR265W, strain rbl2, stronger effect = lower value 0.995 | S. cerevisiae deletion strains, locus YOR270C, strain vph1, stronger effect = lower value 0.89 | S. cerevisiae deletion strains, locus YOR290C, strain snf2, stronger effect = lower value 0.965 | S. cerevisiae deletion strains, locus YOR316C, strain cot1, stronger effect = lower value 0.968 | S. cerevisiae deletion strains, locus YPL051W, strain arl3, stronger effect = lower value 1 | S. cerevisiae deletion strains, locus YPL078C, strain atp4, stronger effect = lower value 0.952 | S. cerevisiae deletion strains, locus YPL106C, strain sse1, stronger effect = lower value 1.01 | S. cerevisiae deletion strains, locus YPL240C, strain hsp82, stronger effect = lower value 0.982 | S. cerevisiae deletion strains, locus YPL241C, strain CIN2, stronger effect = lower value 0.989 | S. cerevisiae deletion strains, locus YPL256C, strain CLN2, stronger effect = lower value 0.965 | S. cerevisiae deletion strains, locus YPR119W, strain clb2, stronger effect = lower value 0.98 | S. cerevisiae deletion strains, locus YPR141C, strain kar3, stronger effect = lower value 0.998 | S. cerevisiae deletion strains, locus YPR163C, strain tif3, stronger effect = lower value 0.965 | S. cerevisiae deletion strains, locus YPR167C, strain met16, stronger effect = lower value 0.972 | S. cerevisiae deletion strains, strain wtn01, stronger effect = lower value 0.954 | S. cerevisiae strains, strain wild type, stronger effect = lower value 0.998

From PubChem BioAssay AID1159580 (chemical genetic matrix, 2015)
